In all, about 48,000 compounds went through this assay and about 13,000 (27%) showed an effect of 50% or more. This is one part of the list.
tested on: Wolbachia pipientis; experiment: Anti-Wolbachia Cell-Based Screen; type: functional; set-up: scale not given: in the data most compounds retested in dose-response had high values; settings: 5 µM

SMILES	Percent Effect
Cc1nnc2n1CCN(C(=O)c1cnc3c(cnn3CC(C)C)c1)C2	-2.285%
N#CCCN(CC1CCOC1)Cn1ccc(-c2ccccc2)n1 (stereo not drawn)	-2.845%
Cn1cc(C2CC(=O)NC23CCN(C(=O)NC2CC2)CC3)cn1 (stereo not drawn)	102%
Cc1ncsc1CN1CC[C@H](O)[C@@H](n2cnc3c(N)ncnc32)CC1	93.47%
CO[C@@H]1CC[C@H]2[C@H]1OCCN2C(=O)c1ccc(C)nc1.O=C(O)C(F)(F)F	2.504%
CCn1cc(CN2CCC(O)(Cn3ccc4ncccc43)CC2)cn1	79.32%
Cn1ccnc1CN(CCO)C(=O)c1cnc2ccccc2c1	-19.73%
CN(CCOCC1CC1)C(=O)Cn1cccc(C(F)(F)F)c1=O	10.84%
Cc1cc(N2CCC(NC(=O)CCC3CCCO3)CC2)nc(C)n1 (stereo not drawn)	7.946%
Cc1cccc(C(C(=O)NCCn2cccc2)N(C)C)c1 (stereo not drawn)	-2.901%
NC(=O)CCOc1ccc(NC(=O)c2ccccc2OC(F)F)cc1	5.121%
CN(CCC#N)C(=O)CN1CCCN(Cc2noc(C3CC3)n2)CC1	-26.77%
COc1cc2cc(C)c(SCCN3CCCC3)nc2cc1OC.Cl	167.2%
Cc1ncc(CNC(=O)N(C)Cc2ccc([S+](C)[O-])cc2)s1 (stereo not drawn)	-5.78%
CN(C)C(=O)[C@H]1C[C@@H]2CCN(C3CCOCC3)C[C@H]2O1	-14.13%
COc1ncnc2c1CCN(CC1CCOC1)CC2 (stereo not drawn)	-41.04%
O=C(CCNCC(F)(F)F)N1CCC(Nc2cccnn2)CC1	-5.357%
Cc1cnc(-c2nc(O)c3c(n2)CN(C(=O)C2CC2)CC3)cn1	165.3%
CN(C)C(=O)C1CN(Cc2nccs2)CCN(S(C)(=O)=O)C1 (stereo not drawn)	115%
CN1CCCN(c2ncnc(N3CCOCC3)c2N)CC1	103.9%
CC(C)[C@H]1CN(Cc2ccccn2)C[C@@H]1NS(=O)(=O)C1CC1	-5.384%
CNc1cc(C2CCCN2C(=O)c2ccc3oc(=O)n(C)c3c2)ccn1 (stereo not drawn)	-0.2257%
c1cnc(N2CC3(CCN(C4CCOC4)CC3)c3ccccc32)nc1 (stereo not drawn)	13%
O=C(O)C(F)(F)F.O=C([C@@H]1C[C@@H]2CCN(Cc3ccoc3)C[C@H]2O1)N1CCCC1	103.1%
CCN(CC)C(=O)CC[C@@H]1CNC(=O)[C@@H]2C[C@H](NC(=O)C3CC3)CN12	-0.8785%
CC(C)COC(C)C(=O)N1CCN(S(C)(=O)=O)CC1 (stereo not drawn)	-15.22%

SMILES	Percent Effect
CCc1ccc(C2NCCc3cc4c(cc32)OCCO4)cc1 (stereo not drawn)	132.5%
Cc1ccc(CNC(=O)C2CCNC(=O)C2)c(OCCC(C)C)c1 (stereo not drawn)	103.9%
CCCS(=O)(=O)N1CC(=O)N(Cc2ccccc2OC)CC(O)C1 (stereo not drawn)	89.31%
NC(=O)c1cnc(NC2CC2)nc1CCNC(=O)CC1CCCC1	144.1%
CCC(NC(=O)c1ccc(COC)o1)c1nc(C(F)(F)F)cs1 (stereo not drawn)	-11.95%
Cc1c(CNC(=O)c2cn(CCC3CCCCN3)nn2)cnn1C (stereo not drawn)	10.08%
Cc1ccc(CNC(=O)NCC(=O)NC(C)(C)C)c(N2CCCC2)c1	2.082%
CCn1nccc1CN(C)c1[nH]cnc2nc(C)nc1-2	80.56%
CN(Cc1ccc(F)cc1)[C@@H]1CN(C(=O)c2cccs2)C[C@H]1O	3.837%
Cc1ccc(NC2COC3(CCN(CC(C)C)CC3)C2)nn1.O=C(O)C(F)(F)F (stereo not drawn)	-1.394%
O=S(=O)(NCCCn1ccc2ccccc21)N1CCCCC1	-18.64%
COCCn1cc(C(=O)N2CCCC2c2cnn(C)c2)ccc1=O (stereo not drawn)	-26.74%
Cc1nc(C)c(S(=O)(=O)NC(=O)c2ccsc2)s1	101.1%
Cc1nc2cc(C(=O)N3C[C@@H](C(=O)O)[C@H](C4CC4)C3)ccc2[nH]1	-4.344%
Cc1nnc(NCC(c2ccco2)N2CCCC2)c(C#N)c1C (stereo not drawn)	-0.3665%
CC(C)N(C)Cc1cncc2c1CCN(C(=O)c1cccc(C#N)c1)C2.Cl.Cl	-11.44%
Cc1nn(C)c(C)c1S(=O)(=O)NCCn1ccc(-c2cccs2)n1	-20.8%
Cc1nnc(CN(C)CC2CCCCC2)o1	96.6%
CN(C)C(=O)c1cccnc1-c1ccc2c(c1)OCO2	-0.5608%
Cc1ccccc1OCC(=O)N1CCOC2(CNCCOC2)C1 (stereo not drawn)	-22.9%
CN(C(=O)NCCCNc1ccccn1)C1CCS(=O)(=O)C1 (stereo not drawn)	-6.562%
Cc1nc2c(c(NCc3cc4ccccc4s3)n1)CCNCC2	-2.145%
CC(C)(C)c1n[nH]c(C2CN(C(=O)CCc3cscn3)CCO2)n1 (stereo not drawn)	-3.136%
CC(=O)Nc1ncc(S(=O)(=O)N2CCC(C)CC2)s1	-4.256%
Cc1cccc(Nc2nccnc2C2CCCN(CC(=O)N(C)C)C2)n1 (stereo not drawn)	110.8%
COc1cc(C)c2c(c1C)C[C@H]([C@H](C)C(=O)O)CC2	-11.67%

SMILES	Percent Effect
Cc1ccc(C(=O)NCCCn2cccn2)c(=O)[nH]1	22.25%
O=C(COC1CCCC1)N1CCCN(c2ncccn2)CC1	-14.8%
CC1N(CC2CC2)C(=O)COC12CCN(C(=O)c1cscn1)CC2 (stereo not drawn)	-4.225%
CCN(CC(=O)NC(C)C)S(=O)(=O)N1CCCCC1C (stereo not drawn)	-3.982%
COCCNC(=O)NC1(c2ccccc2F)CC1	110%
CC(C)(CO)CCCNC(=O)NC1(c2cccc(F)c2)CC1	104.1%
CNC(=O)C1(CCCc2ccncc2)CCCN1 (stereo not drawn)	-10.96%
Cc1nnc(NC(=O)CSCc2cc(=O)n3ccccc3n2)s1	113.7%
CN1N=C(C(=O)N2CCCN(c3ncccc3C#N)CC2)CCC1=O	-11.38%
O=C(c1ccsc1)N1CCC(c2nnc(C3CC3)o2)CC1	116.7%
CCn1cc(CN2CCCC2c2nc(-c3ccccc3)no2)cc1C#N (stereo not drawn)	-29.44%
COC(=O)CCC(=O)NC1CCCc2cc(OC(F)F)ccc21 (stereo not drawn)	7.111%
CC(C)(C)CN(CCC#N)C(=O)Cc1ccc(-n2cnnn2)cc1	-11.58%
Cl.Cl.OC(CN1CCN(Cc2cc(F)ccc2F)CC1)C1CC1 (stereo not drawn)	-0.1352%
Cc1ccc(CN2C[C@@H]3COC[C@@H](NS(C)(=O)=O)[C@@H]3C2)o1.O=C(O)C(F)(F)F	-14.86%
CCC[C@@H]1CN(C(=O)c2cc3ccccc3s2)C[C@H]1NS(C)(=O)=O	-8.95%
CCOc1ccc(CC(CNC(=O)c2sccc2C)C(N)=O)cc1 (stereo not drawn)	1.626%
Cn1cc(NC(=O)CCc2ccsc2)ccc1=O	-1.148%
Cc1cccc(N2CCN(CCNC(=O)c3ccnn3C)CC2)c1	20.06%
CC(C)CC(=O)N1CC[C@H]2N(C)CC[C@@]2(C(=O)Nc2cccnc2)CC1.O=C(O)C(F)(F)F.O=C(O)C(F)(F)F	92.3%
Cc1ccccc1SC1CCN(C(=O)C2CNCC(=O)N2)CC1 (stereo not drawn)	-16.36%
CCN1C[C@@H]2CN(C(=O)NCc3ccccc3)CCC[C@]2(C(=O)O)C1.O=C(O)C(F)(F)F	-6.91%
O=C(c1cccnc1N1CCOC(c2ccc(F)cc2)C1)N1CCCC1 (stereo not drawn)	5.755%
O=C(NCc1nc(NC2CCCC2)c2cc(Cl)ccc2n1)c1ccoc1	13.57%
CCCn1nc(-c2nc(COC)no2)ccc1=O	-14.93%
COc1cccc2ccc(CN3CCN(c4ncccn4)CC3)nc12	-3.273%

SMILES	Percent Effect
Cn1ccc(CN2CCCC(CNS(C)(=O)=O)C2)cc1=O (stereo not drawn)	2.475%
O=C(COC1CCCC1)N1CCCC1c1noc(C2CC2)n1 (stereo not drawn)	-26.64%
c1csc(-c2noc(CN3CCc4c(ncn4C4CC4)C3)n2)c1	-1.185%
CCn1nc(C)c2ccn(CC(=O)NC3CCCC3)c(=O)c21	-1.508%
O=C(Cc1noc2ccccc12)N1CCCC1c1noc(C2CC2)n1 (stereo not drawn)	8.423%
CCCNC(=O)Cn1nc(C)c2cnn(C(C)(C)C)c2c1=O	7.954%
COc1cccc(CNc2cc(C)nc(-c3ccncc3)n2)c1O	-14.65%
N#Cc1cccc(N2CCCC3(CN(C(=O)c4ccc[nH]4)CCO3)C2)c1 (stereo not drawn)	-1.292%
CC(C)Oc1cccc(-c2nc3c([nH]2)CCCNC3=O)c1	99.49%
Cc1cc(C)c2nc(CN3CCOCC(O)C3)cc(O)c2c1 (stereo not drawn)	-68.16%
Cc1ccc(N2CCCC(N(C)Cc3nc(C)c(C)o3)C2)nn1 (stereo not drawn)	-10.05%
CN(c1nc(Cn2cc(Br)ccc2=O)cs1)C1CC1	-13.88%
COc1ccc(CN(C)C2CCN(S(C)(=O)=O)CC2)c2cccnc12	1.454%
CN(C)Cc1cc(CC2(NCc3ccccc3Cl)COC2)no1	-4.538%
c1coc(-c2nc(CN3CCOC(Cn4cccn4)C3)cs2)c1 (stereo not drawn)	16.31%
CC1CCN(CC2(O)CCCN(Cc3cccc(F)c3F)C2=O)CC1 (stereo not drawn)	-9.136%
O=C(O)C1(Cc2ccc(Cl)cc2)CCN(c2ncccc2F)CC1	4.468%
CCOc1ccc(Cl)c(C(=O)NC(C(N)=O)c2ccccc2)n1 (stereo not drawn)	-8.916%
O=c1c(CN2CCCCC2)coc2ccc(Cl)cc12	-1.352%
Cc1cc(C(=O)N2CCCC(n3cncn3)C2)nn1C (stereo not drawn)	113.3%
COC(=O)c1cccc(S(=O)(=O)NC(=O)COC2CCCCC2)c1	108.7%
Cc1cc(C)n(C2CCCN(C(=O)CCc3nccs3)C2)n1 (stereo not drawn)	95.16%
O=C(Cc1ccc(CO)cc1)N1CCN(c2ccccc2Cl)C(=O)C1	-19.49%
Cc1nc(C)c(C(=O)N2CCc3cc(F)ccc3C2C)o1 (stereo not drawn)	-9.87%
Cc1cc(C)c2nc(CN3CCC(CN)C3)cc(O)c2c1 (stereo not drawn)	-17.01%
